Measurements taken from PubChem BioAssay (NCATS).
Records with an inconclusive call do not appear. Activity calls are given as the source filed them. Unless noted, calls come from the whole dose curve; as a rule, active = well fitted curve in the direction sought with a large enough effect; inconclusive = small, poorly fitted or top-dose-only effect, or another doubt; inactive = no such curve, though single readings can be large; an effect the other way counts as inactive or inconclusive.

How the values were obtained:
[1] = target: Aldehyde dehydrogenase, mitochondrial (Homo sapiens) (UniProt P05091); experiment: qHTS for Inhibitors of the Aldehyde Dehydrogenase Family (ALDH2) Confirmatory screens (AID 2061303; active = well fitted inhibition curve with a large enough effect; title and protocol of this record describe different tests; note: nearly all actives have a fitted effect of over 45% in size; note: potency is the fitted concentration of half-maximal effect)
[2] = qHTS for Inhibitors of the Aldehyde Dehydrogenase Family (ALDH1A2, ALDH1A3, ALDH2, ALDH3A1) (AID 2061307); note: nearly all actives have a fitted effect of over 50% in size; for Potency: test system not described further here; potency is the fitted concentration of half-maximal effect
[3] = target: Aldehyde dehydrogenase, mitochondrial (Homo sapiens) (UniProt P05091); experiment: qHTS for Inhibitors of the Aldehyde Dehydrogenase Family (ALDH2) Primary screen (AID 2061308); note: nearly all actives have a fitted effect of over 55% in size; note: potency is the fitted concentration of half-maximal effect
[4] = target: Retinaldehyde dehydrogenase 3 (Homo sapiens) (UniProt P47895); experiment: qHTS for Inhibitors of the Aldehyde Dehydrogenase Family (ALDH1A3) Confirmatory screens (AID 2061311); note: nearly all actives have a fitted effect of over 60% in size; note: potency is the fitted concentration of half-maximal effect
[5] = target: Retinaldehyde dehydrogenase 3 (Homo sapiens) (UniProt P47895); experiment: qHTS for Inhibitors of the Aldehyde Dehydrogenase Family (ALDH1A3) Primary screen (AID 2061315)
[6] = target: Aldehyde dehydrogenase 1A1 (Homo sapiens) (UniProt P00352); experiment: qHTS for Inhibitors of the Aldehyde Dehydrogenase Family (ALDH1A1) Confirmatory screens (AID 2061316); note: nearly all actives have a fitted effect of over 65% in size; note: potency is the fitted concentration of half-maximal effect
[7] = BET inhibitor-based combinations targeting novel dependencies in MECOM-rearranged (r) AML: SET-2 cell line (AID 2202231); conditions: SET-2 AML cells viability, CellTiter-Glo luminescence, 48 h; viability: hits give low values, concentration not given here; note: potency is the fitted concentration of half-maximal effect; nearly all actives have a fitted effect of over 35% in size
In short: (§1)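 500 cells/well; 11-pt dose curve; 48 h, standard incubator; CellTiter-Glo luminescence after 15 min RT; DMSO/empty-well normalization; AUC plus Z-AUC (mean-centered within each line).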

[8] = BET inhibitor-based combinations targeting novel dependencies in MECOM-rearranged (r) AML: OCI-AML3 cell line (AID 2202232); conditions: Potency: OCI-AML3 viability; note: potency is the fitted concentration of half-maximal effect; nearly all actives have a fitted effect of over 35% in size
In short: as §1

[9] = BET inhibitor-based combinations targeting novel dependencies in MECOM-rearranged (r) AML: MV-4-11 cell line (AID 2202233); note: potency is the fitted concentration of half-maximal effect; nearly all actives have a fitted effect of over 45% in size
In short: (§2)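 Cells were plated at 500 per well and exposed to each drug across an 11-point dose range for 48 hr at standard incubator conditions. Viability was read by CellTiter-Glo luminescence, and activity was expressed as AUC and per-cell-line Z-transformed AUC.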

[10] = BET inhibitor-based combinations targeting novel dependencies in MECOM-rearranged (r) AML: HNT-34 cell line (AID 2202234); note: potency is the fitted concentration of half-maximal effect; nearly all actives have a fitted effect of over 35% in size
In short: as §2

[11] = BET inhibitor-based combinations targeting novel dependencies in MECOM-rearranged (r) AML: UCSD-AML1 cell line (AID 2202235); note: potency is the fitted concentration of half-maximal effect; nearly all actives have a fitted effect of over 40% in size
In short: as §2

[12] = BET inhibitor-based combinations targeting novel dependencies in MECOM-rearranged (r) AML: AML-191 cell line (AID 2202236; note: potency is the fitted concentration of half-maximal effect; nearly all actives have a fitted effect of over 35% in size)
In short: as §1

[13] = BET inhibitor-based combinations targeting novel dependencies in MECOM-rearranged (r) AML: AML-194 cell line (AID 2202237; note: potency is the fitted concentration of half-maximal effect; nearly all actives have a fitted effect of over 40% in size)
In short: as §1

Measured: Potency

Cc1ccc(NS(=O)(=O)c2ccc3c(c2)CC(=O)N3)cc1C
inactive: [1] | [2] | [3] | [4] | [5]
active: [6] 1.59 µM

CCOc1ccc(C(=O)Nc2ccc(-c3nc4ccccc4[nH]3)cc2)cc1
inactive: [1] | [2] | [3] | [4] | [5] | [6]

O=[N+]([O-])c1ccc(CNc2ccc([S+](=O)([O-])Nc3nccs3)cc2)c(O)c1
inactive: [1] | [2] | [3] | [4] | [5]

CC(C)Nc1cc(-c2c[nH]c(C(=O)N[C@H](CO)c3cccc(Cl)c3)c2)c(Cl)cn1
inactive: [1] | [2] | [3] | [4] | [5]
active: [7] 20.9 µM | [8] 2.35 µM | [9] 13.2 µM | [10] 4.68 µM | [11] 7.42 µM | [12] 7.42 µM | [13] 8.33 µM

Cc1ccc(Nc2nc(C#N)nc(NC3CCCC3)n2)cc1
inactive: [1] | [2] | [3] | [4] | [5]

O=C1CCCC2=C1C(c1[nH]ncc1Cl)NC(=S)N2 (configuration not stated)
inactive: [1] | [2] | [3] | [4] | [5]

Cc1cccc(S(=O)(=O)NC2CCN(C#N)C2)c1 (configuration not stated)
active: [6] 11.3 µM
inactive: [1] | [2] | [3] | [4] | [5]

CC(C)(C)CNc1nc(C#N)nc(Nc2ccccc2)n1
inactive: [1] | [3] | [4] | [5]
active: [2] 12.7 µM

COc1cccc(CNc2ccc([S+](=O)([O-])Nc3cc4ccccc4s3)cc2)c1O
active: [4] 11.3 µM
inactive: [1] | [2] | [3] | [5] | [6]

COc1cccc(C2c3c(ncn(-c4ccccc4C#N)c3=N)Oc3ccc4ccccc4c32)c1 (configuration not stated)
inactive: [1] | [2] | [3] | [5]
active: [4] 25.2 µM

CCOC(=O)c1cccc(-n2cccc2/C=C2\NC(=O)N(CC(=O)O)C2=O)c1
inactive: [1] | [2] | [3] | [4] | [5]

CN1CCc2sc(NC(=O)Cc3ccccc3)c(C(=O)Nc3ccc(Cl)cc3)c2C1
inactive: [1] | [2] | [3] | [4] | [5]

CN(Cc1cccs1)c1ncnc2ccc(-c3ccc4cnn(C)c4c3)cc12
inactive: [1] | [2] | [3] | [4] | [5] | [6]

COc1ccc(C2=Nn3c(nnc3-c3ccc(OC)c(OC)c3)SC2)c(OC)c1
inactive: [1] | [2] | [3] | [4] | [5]
active: [6] 6.34 µM

FC(F)(F)c1ccccc1-c1nc(NCc2ccc(Cl)cc2)c2ccccc2n1
inactive: [1] | [2] | [3] | [4] | [5] | [6]

O=C1Cc2cc(S(=O)(=O)N3CCN(c4ccc(C(F)(F)F)cc4)CC3)ccc2N1
inactive: [1] | [2] | [3] | [4] | [5] | [6]

Cc1cccc(C)c1-n1c(SCC(=O)NCCCCCC(=O)O)nnc1-c1cccc([S+](=O)([O-])N2CCCC2)c1
inactive: [1] | [2] | [3] | [4] | [5] | [6]

O=C(c1ccc(-c2cc(O)c3ncccc3c2)cc1)N1CCNCC1
inactive: [1] | [2] | [3] | [5] | [6]
active: [4] 11.3 µM

Cc1ccc(C)c(SC2=NS(=O)(=O)c3ccccc32)c1
inactive: [1] | [2] | [3] | [4] | [5] | [6]

COc1ccc(OC)c(-c2nnc3n2N=C(c2ccc(OC)c(OCC4CC4)c2)CS3)c1
active: [6] 2.25 µM
inactive: [1] | [2] | [3] | [4] | [5]

S=C(Nc1cc(Cl)ccn1)N1CCN(c2ccc3ccccc3n2)CC1
active: [1] 7.94 µM | [2] 14.1 µM | [3] 1.58 µM | [4] 22.5 µM | [6] 5.65 µM
inactive: [5]

COc1ccc(C2Nc3ccccc3C(=O)N2Cc2ccccc2C(F)(F)F)cc1COc1ccc(NC(C)=O)cc1 (configuration not stated)
active: [1] 0.316 µM | [2] 2.25 µM | [4] 15.9 µM
inactive: [3] | [5]

CC(=O)c1ccc(N2CCN(C(=O)c3ccc4c(c3)CC(=O)N4)CC2)cc1
inactive: [1] | [2] | [3] | [4] | [5]

O=C(Cc1ccc(Cl)c(Cl)c1)Nc1ccc(S(=O)(=O)Nc2cccc(C(=O)O)c2)cc1
inactive: [1] | [2] | [3] | [4] | [5] | [6]

Nc1nnc(-c2cccc3ccccc23)o1
inactive: [1] | [2] | [3] | [4] | [5] | [6]
